Laboratory results from article PMC5540273 (PLoS ONE, 2017).

How the values were obtained:
Conditions in all cases: concentration: 1 μM, replicates: in singlicate; n = 1
WNK1 = test system: WNK1
WNK2 = test system: WNK2
WNK3 = test system: WNK3
WNK4 = test system: WNK4
YANK1 = test system: T1, YANK1
T1 construct: gene STK32A

YANK2 = test system: T2, YANK2
T2 construct: gene STK32B

YANK3 = test system: T3, YANK3
T3 construct: gene STK32C

YES = test system: T4, YES
T4 construct: gene YES1

YSK1 = test system: T5, YSK1
T5 construct: gene STK25

YSK4 = test system: T6, YSK4
T6 construct: gene MAP3K19

ZAK = test system: ZAK
ZAP70 = test system: ZAP70
p38-alpha = test system: T7, p38-alpha
T7 construct: gene MAPK14

p38-beta = test system: T8, p38-beta
T8 construct: gene MAPK11

p38-delta = test system: p38-delta
p38-gamma = test system: T9, p38-gamma
T9 construct: gene MAPK12
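Also: KINOMEscan kinase panel screen.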

Compound	%Inh (WNK1)	%Inh (WNK2)	%Inh (WNK3)	%Inh (WNK4)	%Inh (YANK1)	%Inh (YANK2)	%Inh (YANK3)	%Inh (YES)	%Inh (YSK1)	%Inh (YSK4)	%Inh (ZAK)	%Inh (ZAP70)	%Inh (p38-alpha)	%Inh (p38-beta)	%Inh (p38-delta)	%Inh (p38-gamma)
Cn1cc(-c2ccc3c(c2)CCN3C(=O)Cc2cc(F)cc(F)c2F)c2c(N)ncnc21 [GSK2634140]	13%	8%	23%	14%	29%	13%	0%	15%	23%	96.7%	0%	0%	0%	0%	14%	2%
Cc1ccc(NC(=O)c2ccc(Cl)c(Cl)c2)cc1-c1ccc(C(=O)Nc2ccncc2)cc1 [GSK1398460]	0%	0%	0%	17%	12%	7%	22%	29%	26%	83%	49%	0%	0%	12%	24%	0%
Cc1ccc(Nc2ccnc(Nc3ccc(C)c(F)c3)n2)cc1O.Cl [GW582868]	41%	12%	31%	49%	1%	0%	1%	53%	0%	25%	2%	0%	0%	0%	30%	0%
Cc1cc(-c2ccnc(Nc3cccc(C#N)c3)n2)cc(C)c1O [GSK1440913]	7%	0%	4%	26%	7%	0%	13%	19%	4%	97%	16%	2%	0%	0%	99.7%	91.6%
CC(C)(C)c1ccc(C(=O)Nc2cn3cc(-n4ccnc4)ccc3n2)cc1	0%	3%	0%	0%	0%	0%	0%	0%	0%	79%	7%	0%	11%	9%	21%	0%
CC(C)c1nc(-c2cccc(NS(=O)(=O)c3c(F)cccc3F)c2)c(-c2ccnc(Nc3ccc(N4CCOCC4)nc3)n2)s1.Cl [GSK1723980]	3%	0%	5%	4%	15%	9%	19%	99.7%	1%	91.8%	98.6%	0%	27%	10%	0%	0%
COc1cccc(NC(=O)NCCNc2ccnc(Nc3ccc(F)cc3)n2)c1 [GSK1379879]	5%	22%	22%	46%	0%	0%	0%	0%	0%	44%	34%	17%	0%	0%	59%	0%
CS(=O)(=O)c1cccc(CNc2nc(Nc3ccc4c(c3)CCC(=O)N4)ncc2C(F)(F)F)c1	0%	0%	0%	0%	0%	0%	0%	0%	0%	99%	0%	43%	3%	0%	8%	4%
Nc1ncc(-c2ccc3nccc(-c4ccncc4)c3c2)cc1S(=O)(=O)N1CCCCC1 [GSK1693850]	1%	4%	13%	64%	5%	0%	0%	10%	13%	69%	22%	0%	0%	0%	36%	22%
O=C(Nc1n[nH]c2nc(-c3cccc(O)c3)ccc12)C1CC1 [SB-711805]	28%	26%	0%	63%	4%	0%	0%	0%	0%	90.9%	25%	23%	7%	18%	0%	12%
CSc1ccc(NC2=C(c3ccc(Cl)cc3)C(=O)NC2=O)cc1 [SB-317658]	20%	24%	4%	0%	0%	2%	33%	0%	0%	21%	28%	0%	0%	12%	11%	0%
NCCC(NC(=O)c1cc(Br)c(-c2ccnc3[nH]ccc23)s1)c1ccccc1.O=C(O)C(F)(F)F.O=C(O)C(F)(F)F (stereo not drawn) [GSK1307810]	0%	0%	24%	37%	10%	0%	18%	14%	4%	97.3%	10%	0%	8%	0%	21%	0%
Cc1ccc(O)cc1Nc1ccnc2ccc(C(C)(C)C)cc12 [GW856805]	38%	0%	21%	0%	29%	4%	45%	76%	1%	48%	0%	15%	1%	16%	0%	41%
Fc1cc(Cl)ccc1Nc1ccnc2cc(-c3ccc(CN4CCSCC4)o3)ccc12 [GW560106]	1%	0%	35%	14%	7%	24%	1%	79%	19%	66%	52%	0%	35%	0%	36%	0%
COc1cc(Nc2ccnc3cc(-c4ccncc4)ccc23)cc(OC)c1OC.Cl [GW494610]	22%	4%	16%	19%	2%	32%	9%	76%	0%	98.5%	49%	8%	52%	66%	2%	0%
Cn1cc(-c2cnc(N)c3c(-c4ccc5c(c4)CCN5C(=O)Cc4ccccc4)csc23)cn1 [GSK2593074]	0%	0%	0%	0%	0%	0%	0%	55%	6%	43%	59%	0%	8%	1%	0%	14%
COc1ccc(NC(=O)c2ccoc2)cc1-c1ccc(C(=O)NCC2CC2)cc1 [GW810437]	9%	0%	12%	0%	0%	13%	12%	0%	0%	34%	2%	36%	10%	1%	0%	0%
CC(=O)Nc1cn2nc(Oc3cccc(NC(=O)c4cccc(C(F)(F)F)c4)c3)ccc2n1	0%	0%	0%	0%	0%	0%	0%	96.2%	0%	99.9%	98.6%	0%	32%	28%	0%	34%
Cc1ccc(NC(=O)c2cccc(N3CCCCC3)c2)cc1-c1ccc(C(=O)NCC2CC2)cc1 [GSK1917008]	13%	0%	2%	10%	9%	11%	22%	10%	12%	35%	33%	0%	99.9%	99.4%	46%	50%
CN(c1ccc(F)c(NC(=O)c2cccc(OC(C)(C)C#N)c2Cl)c1)c1ccc2nc(NC(=O)C3CC3)sc2n1	0%	19%	0%	0%	0%	0%	0%	91.4%	0%	20%	64%	0%	70%	6%	0%	37%
COc1ccc(C)c(Nc2ccnc(Nc3ccc(-c4cnc[nH]4)cc3)n2)c1.Cl [GW784041]	0%	0%	0%	0%	0%	0%	0%	29%	0%	7%	92.4%	0%	0%	14%	11%	42%
COc1cccc2c(-c3ccncc3)c(-c3ccc(F)cc3)nn12 [GW468513]	0%	0%	31%	24%	65%	72%	72%	15%	4%	6%	16%	9%	99.9%	82%	34%	0%
COc1ccc(C2=C(Nc3cccc(O)c3)C(=O)NC2=O)cc1 [SB-390766]	16%	99.7%	34%	87%	0%	0%	17%	0%	0%	44%	7%	0%	23%	0%	94.4%	0%
CCOc1nccc(-c2c(-c3ccc(F)cc3)ncn2C2CCNCC2)n1 [SB-249175]	25%	4%	4%	0%	52%	36%	0%	0%	2%	37%	15%	32%	99.3%	100%	4%	43%
